Test results as given in PMC7862700, “An all-to-all approach to the identification of sequence-specific readers for epigenetic DNA modifications on cytosine”.

Tests used:
Test in all cases: DAPPL (digital affinity profiling via proximity ligation, sequencing); 10 mM Tris-HCl pH 7.5, 50 mM NaCl, 1 mM DTT, 4% glycerol, room temperature, 30 min; GST-TFs on glutathione beads, 16-mer random dsDNA library, 0.1% formaldehyde crosslink after washing; high values mean tight binding
Details in all cases: protein: recombinant; tags: N-terminal GST; dsDNA, one strand shown
FLI1 = target: T1, FLI1 (Homo sapiens, UniProt Q01543 1-452)
T1 sequence: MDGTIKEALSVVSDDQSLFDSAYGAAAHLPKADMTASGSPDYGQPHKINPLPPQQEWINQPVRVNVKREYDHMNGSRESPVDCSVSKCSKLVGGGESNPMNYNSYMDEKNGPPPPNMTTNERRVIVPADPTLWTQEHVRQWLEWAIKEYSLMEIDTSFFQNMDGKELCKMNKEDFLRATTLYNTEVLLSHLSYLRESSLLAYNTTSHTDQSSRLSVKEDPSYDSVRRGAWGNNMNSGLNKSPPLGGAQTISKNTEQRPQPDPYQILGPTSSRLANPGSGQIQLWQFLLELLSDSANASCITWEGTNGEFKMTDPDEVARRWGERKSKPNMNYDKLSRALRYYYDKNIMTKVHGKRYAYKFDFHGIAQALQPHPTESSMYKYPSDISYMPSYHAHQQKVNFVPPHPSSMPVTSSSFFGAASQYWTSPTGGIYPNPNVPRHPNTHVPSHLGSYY
Summary of the method: (§1)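 The binding signal reported is, for every hexamer, its read frequency for a factor over its read frequency for the tag-only sample. Reads came from pools of yeast-expressed, GST-fused human transcription factors on glutathione beads, barcoded with DNA and mixed with that sample, which were incubated with 200 nmole of a random double-stranded 16-mer DNA library in Tris/NaCl/DTT/glycerol buffer at room temperature for 30 min. After washing, the pools were crosslinked with 0.1% formaldehyde, proximity-ligated with BsaI/T4 ligase for 1 h at 37 °C, PCR-amplified and sequenced on an Illumina NextSeq500.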

ELK1 = target: T2, ELK1 (Homo sapiens, UniProt P19419 1-428)
T2 sequence: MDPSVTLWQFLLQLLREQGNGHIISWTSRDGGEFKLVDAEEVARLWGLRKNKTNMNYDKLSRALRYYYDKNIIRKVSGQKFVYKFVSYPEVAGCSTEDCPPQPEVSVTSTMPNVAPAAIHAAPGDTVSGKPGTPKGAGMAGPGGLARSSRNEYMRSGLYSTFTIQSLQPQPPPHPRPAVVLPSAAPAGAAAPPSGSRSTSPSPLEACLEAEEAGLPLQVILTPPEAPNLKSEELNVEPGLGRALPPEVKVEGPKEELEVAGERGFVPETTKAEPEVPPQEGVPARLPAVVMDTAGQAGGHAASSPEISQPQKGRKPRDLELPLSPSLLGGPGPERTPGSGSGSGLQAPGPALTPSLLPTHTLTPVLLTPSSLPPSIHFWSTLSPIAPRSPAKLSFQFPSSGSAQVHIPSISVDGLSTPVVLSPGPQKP
Summary of the method: as §1

GABPA = target: T3, GABPA (Homo sapiens, UniProt Q06546 1-454)
T3 sequence: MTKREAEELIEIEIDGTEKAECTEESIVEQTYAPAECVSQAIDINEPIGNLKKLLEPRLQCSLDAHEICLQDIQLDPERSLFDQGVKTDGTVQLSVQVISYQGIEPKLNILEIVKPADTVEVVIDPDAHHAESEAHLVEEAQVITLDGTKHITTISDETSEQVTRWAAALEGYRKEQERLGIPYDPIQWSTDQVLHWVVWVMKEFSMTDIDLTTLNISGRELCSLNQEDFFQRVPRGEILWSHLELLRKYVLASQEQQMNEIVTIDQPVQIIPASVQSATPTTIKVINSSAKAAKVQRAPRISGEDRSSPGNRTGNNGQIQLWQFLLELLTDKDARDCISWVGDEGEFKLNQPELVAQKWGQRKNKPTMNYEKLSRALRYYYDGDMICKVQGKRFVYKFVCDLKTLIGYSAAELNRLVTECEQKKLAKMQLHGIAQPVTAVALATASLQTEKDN
Summary of the method: as §1

ERG = target: T4, ERG (Homo sapiens, UniProt P11308 1-479)
T4 sequence: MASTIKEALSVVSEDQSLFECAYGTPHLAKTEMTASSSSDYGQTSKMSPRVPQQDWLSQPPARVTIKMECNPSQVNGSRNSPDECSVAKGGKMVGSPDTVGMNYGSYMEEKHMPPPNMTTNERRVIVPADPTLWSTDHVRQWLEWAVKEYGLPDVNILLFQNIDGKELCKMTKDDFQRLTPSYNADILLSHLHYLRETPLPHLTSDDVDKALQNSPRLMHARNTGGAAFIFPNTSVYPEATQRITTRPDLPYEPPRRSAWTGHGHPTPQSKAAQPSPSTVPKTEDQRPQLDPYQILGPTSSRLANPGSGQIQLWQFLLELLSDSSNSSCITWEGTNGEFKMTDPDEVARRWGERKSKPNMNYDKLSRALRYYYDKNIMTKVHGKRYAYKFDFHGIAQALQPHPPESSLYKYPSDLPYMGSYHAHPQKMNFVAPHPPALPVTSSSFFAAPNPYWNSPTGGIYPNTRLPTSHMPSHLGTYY
Summary of the method: as §1

ELF1 = ELF1 (Homo sapiens, UniProt P32519 1-619)
ELF1, sequence (P32519 whole entry): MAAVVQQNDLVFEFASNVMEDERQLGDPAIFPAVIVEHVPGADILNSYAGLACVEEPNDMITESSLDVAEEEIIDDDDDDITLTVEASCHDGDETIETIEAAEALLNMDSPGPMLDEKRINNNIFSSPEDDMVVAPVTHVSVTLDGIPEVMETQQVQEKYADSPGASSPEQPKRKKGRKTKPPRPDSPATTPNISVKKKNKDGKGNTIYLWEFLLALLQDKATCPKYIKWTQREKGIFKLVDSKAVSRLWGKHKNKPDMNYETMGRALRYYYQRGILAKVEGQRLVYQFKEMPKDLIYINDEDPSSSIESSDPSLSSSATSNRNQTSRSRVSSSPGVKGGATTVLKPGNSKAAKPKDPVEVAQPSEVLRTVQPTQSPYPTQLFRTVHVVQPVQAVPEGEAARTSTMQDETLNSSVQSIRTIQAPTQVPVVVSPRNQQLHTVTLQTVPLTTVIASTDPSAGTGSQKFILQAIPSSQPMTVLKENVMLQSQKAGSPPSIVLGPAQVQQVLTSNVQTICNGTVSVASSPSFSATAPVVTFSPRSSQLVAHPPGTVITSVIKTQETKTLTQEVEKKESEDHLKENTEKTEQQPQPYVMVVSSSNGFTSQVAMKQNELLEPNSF
Summary of the method: as §1

EHF = target: T5, EHF (Homo sapiens, UniProt Q9NZC4 1-300)
T5 sequence: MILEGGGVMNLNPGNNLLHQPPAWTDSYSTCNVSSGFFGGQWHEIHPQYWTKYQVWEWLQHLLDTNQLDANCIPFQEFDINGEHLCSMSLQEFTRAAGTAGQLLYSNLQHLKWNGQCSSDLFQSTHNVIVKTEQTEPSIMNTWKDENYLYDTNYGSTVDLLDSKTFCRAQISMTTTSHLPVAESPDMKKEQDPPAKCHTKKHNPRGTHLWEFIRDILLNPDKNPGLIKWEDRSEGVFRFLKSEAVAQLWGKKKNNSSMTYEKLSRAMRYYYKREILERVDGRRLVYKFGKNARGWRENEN
Summary of the method: as §1

SPI1 = SPI1 (Homo sapiens, UniProt P17947 1-270)
Summary of the method: as §1

SPIB = SPIB (Homo sapiens, UniProt Q01892 1-262)
SPIB, sequence (Q01892 whole entry): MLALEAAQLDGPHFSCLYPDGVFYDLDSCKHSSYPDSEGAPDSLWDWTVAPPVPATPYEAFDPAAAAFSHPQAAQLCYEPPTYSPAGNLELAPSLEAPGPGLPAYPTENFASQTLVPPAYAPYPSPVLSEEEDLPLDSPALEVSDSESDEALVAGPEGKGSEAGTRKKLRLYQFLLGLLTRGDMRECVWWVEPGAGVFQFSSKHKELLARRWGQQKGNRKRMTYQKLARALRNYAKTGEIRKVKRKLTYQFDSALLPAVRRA
Summary of the method: as §1

ELK3 = target: T6, ELK3 (Homo sapiens, UniProt P41970 1-407)
T6 sequence: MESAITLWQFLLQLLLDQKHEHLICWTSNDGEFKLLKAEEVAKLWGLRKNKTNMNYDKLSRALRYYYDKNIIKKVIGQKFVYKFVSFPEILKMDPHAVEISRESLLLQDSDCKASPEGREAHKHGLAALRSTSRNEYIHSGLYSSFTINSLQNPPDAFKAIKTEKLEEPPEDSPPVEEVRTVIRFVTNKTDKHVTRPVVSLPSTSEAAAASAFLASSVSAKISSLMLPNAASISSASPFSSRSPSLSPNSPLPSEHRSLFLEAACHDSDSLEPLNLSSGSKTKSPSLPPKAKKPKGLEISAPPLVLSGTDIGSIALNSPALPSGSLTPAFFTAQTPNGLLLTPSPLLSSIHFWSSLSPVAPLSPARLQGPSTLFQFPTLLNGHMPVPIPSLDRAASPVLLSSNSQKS
Summary of the method: as §1

Sequence	binding signal (FLI1)	binding signal (ELK1)	binding signal (GABPA)	binding signal (ERG)	binding signal (ELF1)	binding signal (EHF)	binding signal (SPI1)	binding signal (SPIB)	binding signal (ELK3)
CGTACT	1.2 fold enrichment (6-mer frequency, TF over GST control)	1.17 fold enrichment (6-mer frequency, TF over GST control)	1.19 fold enrichment (6-mer frequency, TF over GST control)	1.16 fold enrichment (6-mer frequency, TF over GST control)	1.27 fold enrichment (6-mer frequency, TF over GST control)	1.18 fold enrichment (6-mer frequency, TF over GST control)	1.11 fold enrichment (6-mer frequency, TF over GST control)	1.12 fold enrichment (6-mer frequency, TF over GST control)	1.26 fold enrichment (6-mer frequency, TF over GST control)
AAACCT	1.15 fold enrichment (6-mer frequency, TF over GST control)	1.01 fold enrichment (6-mer frequency, TF over GST control)	1.17 fold enrichment (6-mer frequency, TF over GST control)	1.12 fold enrichment (6-mer frequency, TF over GST control)	1.19 fold enrichment (6-mer frequency, TF over GST control)	1.16 fold enrichment (6-mer frequency, TF over GST control)	1.18 fold enrichment (6-mer frequency, TF over GST control)	1.11 fold enrichment (6-mer frequency, TF over GST control)	1.15 fold enrichment (6-mer frequency, TF over GST control)
AAAGCA	1.01 fold enrichment (6-mer frequency, TF over GST control)	1.04 fold enrichment (6-mer frequency, TF over GST control)	1.15 fold enrichment (6-mer frequency, TF over GST control)	1.09 fold enrichment (6-mer frequency, TF over GST control)	1.04 fold enrichment (6-mer frequency, TF over GST control)	1.02 fold enrichment (6-mer frequency, TF over GST control)	1.1 fold enrichment (6-mer frequency, TF over GST control)	1.08 fold enrichment (6-mer frequency, TF over GST control)	1.05 fold enrichment (6-mer frequency, TF over GST control)
AATTGC	1.44 fold enrichment (6-mer frequency, TF over GST control)	1.42 fold enrichment (6-mer frequency, TF over GST control)	1.44 fold enrichment (6-mer frequency, TF over GST control)	1.3 fold enrichment (6-mer frequency, TF over GST control)	1.34 fold enrichment (6-mer frequency, TF over GST control)	1.38 fold enrichment (6-mer frequency, TF over GST control)	1.43 fold enrichment (6-mer frequency, TF over GST control)	1.29 fold enrichment (6-mer frequency, TF over GST control)	1.46 fold enrichment (6-mer frequency, TF over GST control)
GTTCTG	1.14 fold enrichment (6-mer frequency, TF over GST control)	1.21 fold enrichment (6-mer frequency, TF over GST control)	1.16 fold enrichment (6-mer frequency, TF over GST control)	1.16 fold enrichment (6-mer frequency, TF over GST control)	1.08 fold enrichment (6-mer frequency, TF over GST control)	1.16 fold enrichment (6-mer frequency, TF over GST control)	1.17 fold enrichment (6-mer frequency, TF over GST control)	1.16 fold enrichment (6-mer frequency, TF over GST control)	1.18 fold enrichment (6-mer frequency, TF over GST control)
TAATTC	1.5 fold enrichment (6-mer frequency, TF over GST control)	1.36 fold enrichment (6-mer frequency, TF over GST control)	1.48 fold enrichment (6-mer frequency, TF over GST control)	1.48 fold enrichment (6-mer frequency, TF over GST control)	1.48 fold enrichment (6-mer frequency, TF over GST control)	1.37 fold enrichment (6-mer frequency, TF over GST control)	1.33 fold enrichment (6-mer frequency, TF over GST control)	1.51 fold enrichment (6-mer frequency, TF over GST control)	1.58 fold enrichment (6-mer frequency, TF over GST control)
AAACAC	1.25 fold enrichment (6-mer frequency, TF over GST control)	1.33 fold enrichment (6-mer frequency, TF over GST control)	1.24 fold enrichment (6-mer frequency, TF over GST control)	1.33 fold enrichment (6-mer frequency, TF over GST control)	1.31 fold enrichment (6-mer frequency, TF over GST control)	1.35 fold enrichment (6-mer frequency, TF over GST control)	1.3 fold enrichment (6-mer frequency, TF over GST control)	1.27 fold enrichment (6-mer frequency, TF over GST control)	1.24 fold enrichment (6-mer frequency, TF over GST control)
CTCGAG	1.23 fold enrichment (6-mer frequency, TF over GST control)	1.34 fold enrichment (6-mer frequency, TF over GST control)	1.35 fold enrichment (6-mer frequency, TF over GST control)	1.31 fold enrichment (6-mer frequency, TF over GST control)	1.28 fold enrichment (6-mer frequency, TF over GST control)	1.21 fold enrichment (6-mer frequency, TF over GST control)	1.35 fold enrichment (6-mer frequency, TF over GST control)	1.31 fold enrichment (6-mer frequency, TF over GST control)	1.18 fold enrichment (6-mer frequency, TF over GST control)
